A short description of test [1]: ATG_NF_kB_CIS: Attagene CIS-FACTORIAL HepG2 Assay for human Nuclear Factor Kappa B (NF-kB) (AID 2282991). The note with it: HepG2 Attagene cis-factorial NF-kB reporter mRNA; actives raise or lower the signal. A digest of the protocol:
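Measures mRNA induction of an NF-kB-responsive cis-element reporter in HepG2 cells transfected with multiple reporter units, sampled 24 h post-dosing; quantified by fluorescence after RT-PCR and capillary electrophoresis, fitted for activation or inhibition against DMSO.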

A short description of test [2]: ATG_NRF2_ARE_CIS: Attagene CIS-FACTORIAL HepG2 Assay for human Nuclear Factor Erythroid 2 Related Factor 2 (NFR2) response to Antioxidant Response Elements (ARE) (AID 2282992). The note with it: HepG2 Attagene ARE/NRF2 reporter, transcription factor activity; actives raise or lower the signal. An outline of the steps: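 Endogenous transcription factor activity read out as reporter transcript levels (RT-PCR plus capillary electrophoresis, fluorescence) in transiently transfected HepG2 cells. Measured at 24 h after dosing; gain or loss of signal fitted versus DMSO.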

A short description of test [3]: ATG_Oct_MLP_CIS: Attagene CIS-FACTORIAL HepG2 Assay for human Octamer-Binding Transcription Factor (Oct) (AID 2282993). The note with it: HepG2 Attagene cis-factorial Oct reporter, mRNA; actives raise or lower the signal. A digest of the protocol:
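Transient MRTU transfection of HepG2 → 24 h compound treatment → RNA isolation, reverse transcription, PCR → 6-FAM primer extension, HpaI digest → capillary electrophoresis. Activity fitted both directions against DMSO.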

Test [4] concerns the target Cellular tumor antigen p53 (Homo sapiens) (UniProt P04637). Nature of the test: ATG_p53_CIS: Attagene CIS-FACTORIAL HepG2 Assay for human p53 Transcription Factor (AID 2282994). To be noted: HepG2 p53 cis-element reporter, Attagene mRNA; actives raise or lower the signal. A digest of the protocol: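 Endogenous p53 activity read in transiently transfected HepG2 from a cis-element-driven reporter transcript after 24 h exposure. RNA reverse-transcribed, PCR-amplified, fluorescently labelled and sized by capillary electrophoresis; gain or loss fitted against DMSO baseline.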

Test [5] can be described thus: BSK_3C_TissueFactor: BioMAP Diversity Plus: 3C Assay for Tissue Factor Biomarker Activity (AID 2282997). The note with it: BioMAP 3C HUVEC, tissue factor biomarker readout; actives raise or lower the signal. An outline of the steps: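 In this endothelial system, HUVEC are treated for 24 h and Tissue Factor is assessed by ELISA, normalised to DMSO.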
A short description of test [6]: BSK_3C_uPAR: BioMAP Diversity Plus: 3C Assay for Urokinase-type plasminogen activator receptor (uPAR) Biomarker Activity (AID 2282998). The note with it: BioMAP 3C HUVEC, uPAR biomarker ELISA; actives raise or lower the signal. A digest of the protocol: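 ELISA readout of uPAR on human vascular endothelium (umbilical vein primary cells), taken 24 h after chemical dosing. Increases and decreases are both fitted relative to DMSO vehicle.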
For orientation: In an ELISA, binding on a coated surface is turned into a signal by an enzyme label.

A short description of test [7]: BSK_3C_VCAM1: BioMAP Diversity Plus: 3C Assay for Vascular cell adhesion molecule 1 (VCAM1) Biomarker Activity (AID 2282999). The note with it: BioMAP 3C HUVEC, VCAM1 ELISA, cytokine-stimulated; actives raise or lower the signal. An outline of the steps: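 HUVEC primary cells, 24 h compound exposure; VCAM-1 by ELISA; gain/loss of signal fitted bidirectionally vs DMSO baseline.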

Test [8] can be described thus: BSK_4H_Eotaxin3: BioMAP Diversity Plus: 4H Assay for Eotaxin 3 Biomarker Activity (AID 2283000).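 For outcome: CCL26 protein level quantified by ELISA in parallel with SRB cytotoxicity check.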 The note with it: primary human endothelial cells (HUVEC); actives raise or lower the signal. A digest of the protocol: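 ELISA quantitation of CCL26 (Eotaxin-3) protein from chemically dosed human vascular endothelial cells at 24 h; increases and decreases both scored relative to DMSO-treated baseline.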

The target in test [9] is human Peroxisome Proliferator-activated Receptor alpha (PPARa), PPARA (gene 5465) (UniProt Q07869). Nature of the test: ATG_PPARa_TRANS: Attagene TRANS-FACTORIAL HepG2 Assay for human Peroxisome Proliferator-activated Receptor alpha (PPARa) (AID 2283001; active = hit-call score of the fitted dose curve at least 0.9, where 1 is the maximum). A digest of the protocol:
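Transient HepG2 transfection, GAL4-UAS reporters, NR-Gal4 chimeras; 24 h compound exposure. Readout: reporter transcripts by RT-PCR, 6-FAM primer extension, HpaI digest, capillary electrophoresis. Positive direction vs DMSO baseline.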

In test [10] the target is human Peroxisome Proliferator-activated Receptor delta (PPARd), PPARD (gene 5467) (UniProt Q03181). Kind of test: ATG_PPARd_TRANS: Attagene TRANS-FACTORIAL HepG2 Assay for human Peroxisome Proliferator-activated Receptor delta (PPARd) (AID 2283002; active = hit-call score of the fitted dose curve at least 0.9, where 1 is the maximum). A digest of the protocol: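 HepG2 cells transiently transfected with GAL4-UAS multiplexed reporter units driven by exogenous chimeric NR-GAL4 proteins; 24 h compound exposure. Reporter mRNA measured by RT-PCR, 6-FAM primer extension, HpaI digestion and capillary electrophoresis; gain of signal fitted relative to DMSO.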

Read-out in test [11]: Intercellular Adhesion Molecule 1 (ICAM1), ICAM1 (gene 3383)
Nature of the test: BSK_3C_ICAM1: BioMAP Diversity Plus: 3C Assay for Intercellular Adhesion Molecule 1 (ICAM1) Biomarker Activity (AID 2283003). To be noted: primary human endothelial cells (HUVEC); actives raise or lower the signal. A digest of the protocol:
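ELISA read-out of ICAM-1; HUVEC (primary human), 3C system, 24 h post-dosing; bidirectional fit vs DMSO baseline.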

The target in test [12] is human Retinoic Acid Receptor beta (RARb), RARB (gene 5915) (UniProt P10826). Kind of test: ATG_RARb_TRANS: Attagene TRANS-FACTORIAL HepG2 Assay for human Retinoic Acid Receptor beta (AID 2283004; active = hit-call score of the fitted dose curve at least 0.9, where 1 is the maximum). An outline of the steps:
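Fluorescent capillary-electrophoresis detection of GAL4-UAS reporter mRNA defines the endpoint, with induction over DMSO-treated wells scored as activity. Transiently transfected human hepatoma HepG2 cells expressing exogenous NR–Gal4 proteins are exposed to test chemicals for 24 h.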

Test [13] in a line: BSK_3C_Proliferation: Cell Proliferation Assessment in the BioMAP Diversity Plus: 3C Assay (AID 2283006).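 For AC50: potency may reflect either rise or fall in cell number versus DMSO.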 To be noted: primary human endothelial cells (HUVEC). A digest of the protocol: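 HUVEC, sub-confluent; 48 h chemical exposure; 10% TCA fix, 0.1% SRB stain, A560 total protein. Gain or loss of signal fitted both directions vs DMSO control.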
Test [14] has as its target Peroxisome proliferator-activated receptor gamma (Homo sapiens) (UniProt P37231). Kind of test: ATG_PPARg_TRANS: Attagene TRANS-FACTORIAL HepG2 Assay for human Peroxisome Proliferator-activated Receptor-gamma (PPARg) (AID 2283007; active = hit-call score of the fitted dose curve at least 0.9, where 1 is the maximum). An outline of the steps:
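Gain-of-signal endpoint relative to DMSO, derived from reporter mRNA levels quantified by RT-PCR and capillary electrophoresis. Cells were HepG2 transiently expressing a chimeric NR-Gal4 construct with GAL4-UAS reporters, exposed to chemicals for 24 h.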

Test [15] has as its target Nuclear receptor subfamily 1 group I member 2 (Homo sapiens) (UniProt O75469). Nature of the test: ATG_PXR_TRANS: Attagene TRANS-FACTORIAL HepG2 Assay for human Pregnane X Receptor (PXR) (AID 2283008; active = hit-call score of the fitted dose curve at least 0.9, where 1 is the maximum). A digest of the protocol: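 Transactivation by exogenous PXR–GAL4 fusion measured as reporter transcript induction after 24 h compound treatment of transfected human HepG2 cells. Read-out via RT-PCR and capillary electrophoresis of labelled fragments, fitted upward relative to DMSO.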

The target in test [16] is human RAR-related Orphan Receptor gamma (RORg), RORC (gene 6097) (UniProt P51449). Kind of test: ATG_RORg_TRANS: Attagene TRANS-FACTORIAL HepG2 Assay for human RAR-related Orphan Receptor gamma (RORg) (AID 2283011; active = hit-call score of the fitted dose curve at least 0.9, where 1 is the maximum). A digest of the protocol: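 Chimeric RORg-Gal4 transactivation in transfected HepG2; 24 h exposure; RT-PCR/capillary electrophoresis readout of reporter mRNA, DMSO baseline.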

Test [17] addresses Retinoic acid receptor RXR-alpha (Homo sapiens) (UniProt P19793). Nature of the test: ATG_RXRa_TRANS: Attagene TRANS-FACTORIAL HepG2 Assay for human Retinoid X Receptor alpha (RXRa) (AID 2283012; active = hit-call score of the fitted dose curve at least 0.9, where 1 is the maximum). An outline of the steps:
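Read-out: fluorescent reporter-transcript fragments quantified by capillary electrophoresis after RT-PCR. Transiently transfected HepG2 cells carrying GAL4-UAS reporters and NR-GAL4 chimeras were exposed to chemical for 24 h; activity scored as increase over DMSO.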

In test [18] the target is human Retinoic Acid Receptor gamma (RARg), RARG (gene 5916) (UniProt P13631). Kind of test: ATG_RARg_TRANS: Attagene TRANS-FACTORIAL HepG2 Assay for human Retinoic Acid Receptor gamma (RARg) (AID 2283009; active = hit-call score of the fitted dose curve at least 0.9, where 1 is the maximum). A digest of the protocol: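 Readout: reporter transcript levels via RT-PCR, 6-FAM primer-extension labelling, HpaI digestion and capillary electrophoresis. Cells: HepG2 carrying transfected RARg-GAL4 chimera plus UAS reporter set. Dosing 24 h; DMSO negative control.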

For test [19], the target named is human RAR-related Orphan Receptor beta (RORb), RORB (gene 6096) (UniProt Q92753). Nature of the test: ATG_RORb_TRANS: Attagene TRANS-FACTORIAL HepG2 Assay for human RAR-related Orphan Receptor beta (RORb) (AID 2283010; active = hit-call score of the fitted dose curve at least 0.9, where 1 is the maximum). A digest of the protocol:
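HepG2, transient MRTU transfection (GAL4-UAS reporters, exogenous NR-Gal4 chimeras); 24 h compound exposure; total RNA → RT-PCR → 6-FAM primer extension → HpaI digest → CE fluorescence. Positive direction vs DMSO baseline.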

The target in test [20] is Retinoic acid receptor alpha (Homo sapiens) (UniProt P10276). Kind of test: ATG_RARa_TRANS: Attagene TRANS-FACTORIAL HepG2 Assay for human Retinoic Acid Receptor alpha (RARa) (AID 2283005; active = hit-call score of the fitted dose curve at least 0.9, where 1 is the maximum). A digest of the protocol:
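HepG2 transiently transfected with multiplex GAL4-UAS reporter units including a human RARa–GAL4 chimera; 24 h compound exposure. Reporter mRNA quantified by RT-PCR, 6-FAM labeling and capillary electrophoresis; gain of signal versus DMSO.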

Records with an inconclusive call do not appear. Calls of active or inactive are those of the source. Rule for the calls, unless noted: active = hit-call score of the fitted dose curve at least 0.9, where 1 is the maximum; inactive = score below 0.9.

What is called AC50 is the midpoint of the concentration-response curve, whichever way the signal moves.

Nuclear receptor subfamily 1 group I member 2 (Homo sapiens), sequence (O75469 whole entry, looked up, the tested form may be a part): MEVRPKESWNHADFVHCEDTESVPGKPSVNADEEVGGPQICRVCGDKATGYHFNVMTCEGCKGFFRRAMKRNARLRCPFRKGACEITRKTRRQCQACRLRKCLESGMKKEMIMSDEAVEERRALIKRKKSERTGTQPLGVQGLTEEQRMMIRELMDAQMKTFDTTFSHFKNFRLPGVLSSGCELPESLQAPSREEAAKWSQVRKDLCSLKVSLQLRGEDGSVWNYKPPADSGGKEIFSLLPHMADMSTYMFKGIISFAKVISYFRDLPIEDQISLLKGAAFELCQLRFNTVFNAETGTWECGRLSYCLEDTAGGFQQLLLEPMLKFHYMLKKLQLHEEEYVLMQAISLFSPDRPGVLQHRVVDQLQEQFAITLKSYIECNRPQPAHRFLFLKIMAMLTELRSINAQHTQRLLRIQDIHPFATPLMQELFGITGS
human Retinoic Acid Receptor beta (RARb), RARB (gene 5915), sequence (P10826 whole entry, looked up, the tested form may be a part): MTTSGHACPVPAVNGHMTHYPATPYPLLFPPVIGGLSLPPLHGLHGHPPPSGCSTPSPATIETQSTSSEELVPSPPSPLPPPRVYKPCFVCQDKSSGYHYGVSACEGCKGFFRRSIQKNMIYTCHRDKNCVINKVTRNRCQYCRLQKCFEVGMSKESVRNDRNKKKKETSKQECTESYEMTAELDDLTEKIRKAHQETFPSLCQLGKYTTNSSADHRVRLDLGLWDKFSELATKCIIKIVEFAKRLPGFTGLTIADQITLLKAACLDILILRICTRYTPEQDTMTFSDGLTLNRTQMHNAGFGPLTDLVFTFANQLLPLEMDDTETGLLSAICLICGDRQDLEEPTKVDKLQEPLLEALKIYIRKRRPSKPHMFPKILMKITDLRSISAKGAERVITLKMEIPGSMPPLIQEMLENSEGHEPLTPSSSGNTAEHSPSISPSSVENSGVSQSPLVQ
human Retinoic Acid Receptor gamma (RARg), RARG (gene 5916), sequence (P13631 whole entry, looked up, the tested form may be a part): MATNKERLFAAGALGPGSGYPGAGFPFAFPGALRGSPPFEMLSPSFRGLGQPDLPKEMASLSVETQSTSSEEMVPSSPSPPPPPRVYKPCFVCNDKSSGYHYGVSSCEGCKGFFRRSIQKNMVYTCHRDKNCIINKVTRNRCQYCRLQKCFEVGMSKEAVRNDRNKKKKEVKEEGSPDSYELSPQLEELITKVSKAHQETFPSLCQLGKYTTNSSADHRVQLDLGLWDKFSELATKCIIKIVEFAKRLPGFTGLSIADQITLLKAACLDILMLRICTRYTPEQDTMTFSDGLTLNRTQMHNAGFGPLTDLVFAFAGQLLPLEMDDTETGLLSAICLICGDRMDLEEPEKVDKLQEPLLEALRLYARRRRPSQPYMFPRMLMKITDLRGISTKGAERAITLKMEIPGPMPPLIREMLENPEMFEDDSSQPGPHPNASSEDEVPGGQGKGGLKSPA
human Peroxisome Proliferator-activated Receptor alpha (PPARa), PPARA (gene 5465), sequence (Q07869 whole entry, looked up, the tested form may be a part): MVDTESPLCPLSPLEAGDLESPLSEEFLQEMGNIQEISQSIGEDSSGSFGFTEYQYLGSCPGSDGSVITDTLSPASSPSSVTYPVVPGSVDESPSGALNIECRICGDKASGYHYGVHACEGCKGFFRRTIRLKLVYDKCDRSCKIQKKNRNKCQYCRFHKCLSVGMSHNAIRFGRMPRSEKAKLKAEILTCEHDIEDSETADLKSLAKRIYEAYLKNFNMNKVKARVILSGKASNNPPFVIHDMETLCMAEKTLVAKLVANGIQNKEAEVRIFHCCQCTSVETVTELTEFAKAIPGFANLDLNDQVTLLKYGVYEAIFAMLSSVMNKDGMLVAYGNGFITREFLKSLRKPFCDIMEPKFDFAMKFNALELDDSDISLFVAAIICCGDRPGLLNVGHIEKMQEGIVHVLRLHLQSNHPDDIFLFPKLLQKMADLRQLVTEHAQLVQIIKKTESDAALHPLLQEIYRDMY
human RAR-related Orphan Receptor gamma (RORg), RORC (gene 6097), sequence (P51449 whole entry, looked up, the tested form may be a part): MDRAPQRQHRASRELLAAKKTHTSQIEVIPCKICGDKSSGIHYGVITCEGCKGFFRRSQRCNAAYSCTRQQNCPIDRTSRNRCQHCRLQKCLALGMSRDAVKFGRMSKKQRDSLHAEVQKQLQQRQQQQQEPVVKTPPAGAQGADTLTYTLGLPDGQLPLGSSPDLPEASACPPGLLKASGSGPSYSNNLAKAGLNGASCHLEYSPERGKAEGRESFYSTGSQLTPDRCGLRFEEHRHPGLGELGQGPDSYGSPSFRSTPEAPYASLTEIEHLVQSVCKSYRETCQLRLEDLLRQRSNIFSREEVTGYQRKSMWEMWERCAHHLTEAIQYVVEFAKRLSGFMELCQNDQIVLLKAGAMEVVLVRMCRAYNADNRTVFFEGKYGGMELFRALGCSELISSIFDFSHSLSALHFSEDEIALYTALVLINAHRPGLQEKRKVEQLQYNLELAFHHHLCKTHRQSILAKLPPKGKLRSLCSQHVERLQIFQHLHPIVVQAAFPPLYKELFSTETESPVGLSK
human Peroxisome Proliferator-activated Receptor delta (PPARd), PPARD (gene 5467), sequence (Q03181 whole entry, looked up, the tested form may be a part): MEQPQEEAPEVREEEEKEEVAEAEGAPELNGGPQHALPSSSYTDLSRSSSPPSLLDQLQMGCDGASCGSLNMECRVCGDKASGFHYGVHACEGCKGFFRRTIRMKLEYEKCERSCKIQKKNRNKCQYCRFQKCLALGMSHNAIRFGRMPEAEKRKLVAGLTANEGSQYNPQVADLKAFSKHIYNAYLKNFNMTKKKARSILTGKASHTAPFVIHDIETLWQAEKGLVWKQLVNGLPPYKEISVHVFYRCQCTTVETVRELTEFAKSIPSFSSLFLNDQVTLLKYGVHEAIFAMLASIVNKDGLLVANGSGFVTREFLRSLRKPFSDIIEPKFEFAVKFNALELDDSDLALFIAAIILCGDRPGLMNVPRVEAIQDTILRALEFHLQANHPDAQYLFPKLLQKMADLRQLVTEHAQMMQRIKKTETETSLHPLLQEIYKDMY
Retinoic acid receptor alpha (Homo sapiens), sequence (P10276 whole entry, looked up, the tested form may be a part): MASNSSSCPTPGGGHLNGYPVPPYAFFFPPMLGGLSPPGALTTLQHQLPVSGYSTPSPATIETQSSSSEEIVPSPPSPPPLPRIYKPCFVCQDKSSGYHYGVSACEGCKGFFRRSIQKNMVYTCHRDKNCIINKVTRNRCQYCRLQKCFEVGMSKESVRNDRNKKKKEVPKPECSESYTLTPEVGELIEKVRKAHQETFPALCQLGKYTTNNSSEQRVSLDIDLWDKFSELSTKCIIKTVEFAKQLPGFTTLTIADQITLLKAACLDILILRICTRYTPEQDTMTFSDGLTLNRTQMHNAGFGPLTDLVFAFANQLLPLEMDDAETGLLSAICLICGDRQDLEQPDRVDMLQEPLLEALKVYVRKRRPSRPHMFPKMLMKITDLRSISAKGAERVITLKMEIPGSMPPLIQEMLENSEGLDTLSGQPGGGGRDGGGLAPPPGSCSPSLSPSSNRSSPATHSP
Cellular tumor antigen p53 (Homo sapiens), sequence (P04637 whole entry, looked up): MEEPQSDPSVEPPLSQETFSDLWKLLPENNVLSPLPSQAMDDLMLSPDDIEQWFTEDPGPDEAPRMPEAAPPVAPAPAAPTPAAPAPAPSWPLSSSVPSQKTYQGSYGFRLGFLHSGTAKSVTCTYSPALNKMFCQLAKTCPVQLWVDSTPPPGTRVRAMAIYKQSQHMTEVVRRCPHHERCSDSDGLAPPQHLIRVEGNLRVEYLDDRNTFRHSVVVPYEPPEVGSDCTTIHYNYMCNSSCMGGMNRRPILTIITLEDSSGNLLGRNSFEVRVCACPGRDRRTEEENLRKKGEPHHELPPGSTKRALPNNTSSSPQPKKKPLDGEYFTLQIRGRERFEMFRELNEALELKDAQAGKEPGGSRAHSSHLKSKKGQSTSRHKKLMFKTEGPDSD
human RAR-related Orphan Receptor beta (RORb), RORB (gene 6096), sequence (Q92753 whole entry, looked up, the tested form may be a part): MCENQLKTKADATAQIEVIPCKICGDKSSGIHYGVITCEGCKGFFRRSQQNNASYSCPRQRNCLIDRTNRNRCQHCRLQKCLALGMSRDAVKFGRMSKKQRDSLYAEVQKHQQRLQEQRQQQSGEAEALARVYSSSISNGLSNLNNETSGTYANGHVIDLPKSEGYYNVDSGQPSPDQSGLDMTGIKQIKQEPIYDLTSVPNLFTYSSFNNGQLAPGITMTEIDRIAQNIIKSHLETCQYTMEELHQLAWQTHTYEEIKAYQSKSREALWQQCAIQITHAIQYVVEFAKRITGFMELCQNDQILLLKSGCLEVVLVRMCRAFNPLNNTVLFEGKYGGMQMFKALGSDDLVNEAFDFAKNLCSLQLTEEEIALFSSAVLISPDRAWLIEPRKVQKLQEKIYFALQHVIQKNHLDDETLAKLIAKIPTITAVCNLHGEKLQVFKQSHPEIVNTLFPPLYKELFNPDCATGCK
Peroxisome proliferator-activated receptor gamma (Homo sapiens), sequence (P37231 whole entry, looked up, the tested form may be a part): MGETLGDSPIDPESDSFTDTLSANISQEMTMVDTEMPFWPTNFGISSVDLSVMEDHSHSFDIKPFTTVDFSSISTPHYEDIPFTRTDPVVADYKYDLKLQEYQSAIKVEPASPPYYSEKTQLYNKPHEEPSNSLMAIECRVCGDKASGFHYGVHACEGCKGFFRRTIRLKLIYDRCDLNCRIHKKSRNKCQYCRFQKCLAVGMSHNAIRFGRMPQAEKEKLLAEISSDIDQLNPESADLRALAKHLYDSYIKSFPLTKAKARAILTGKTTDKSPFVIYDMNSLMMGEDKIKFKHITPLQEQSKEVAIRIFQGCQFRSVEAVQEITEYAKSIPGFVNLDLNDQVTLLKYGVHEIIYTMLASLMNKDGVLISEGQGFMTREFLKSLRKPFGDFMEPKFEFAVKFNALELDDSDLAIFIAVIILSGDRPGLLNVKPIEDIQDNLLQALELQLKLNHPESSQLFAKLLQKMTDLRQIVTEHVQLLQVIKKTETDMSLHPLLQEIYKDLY

With `Oc1cccc(-c2ccccc2)c1`, the result in test [1], in [3], in test [4], in test [5], in [9] and in [10] was inactive. Besides, the result in test [11], in test [12], in [16] and in test [17] was inactive. In addition, the AC50 in test [2] is 100 µM (active); in test [6], 20 µM (active); in test [7] it was 37.1 µM (active); in [8], 20 µM (active); in [13], 27.2 µM (active); in test [14], 34.6 µM (active). The concentration at half-maximal activity (AC50) in test [15] was 26.1 µM (active).

For `OC(Cc1ccccc1Cl)(Cn1[nH]cnc1=S)C1(Cl)CC1` (stereo not given), the result in test [1], in test [3], in test [5], in [7], in test [10] and in [11] was inactive. In addition, the outcome in test [18], in [19] and in test [17] was inactive. Besides, the half-maximal activity concentration (AC50) in test [2] was 12.1 µM (active); in test [4], 75.7 µM (active); in [6] it was 20 µM (active); in test [8], 20 µM (active); in test [13] it was 30.7 µM (active); in test [14], 59.8 µM (active). Further, the concentration at half-maximal activity (AC50) in test [15] was 17.7 µM (active).

Regarding `O=C(Cc1ccccc1)OCCc1ccccc1`, the compound was called inactive in [1], in [2], in test [3], in [4], in test [5] and in test [6]. The outcome in test [7], in [8], in test [9], in test [10], in [11] and in test [13] was inactive. The outcome in test [14], in test [18] and in test [16] was inactive.

Take `Clc1cc(C(Cl)(Cl)Cl)cnc1Cl`: the values for the AC50 in test [1], in [3] and in test [4] were 8.56 µM (active), 15.6 µM (active) and 14.7 µM (active), respectively. In addition, the compound was classed as inactive in test [2], in test [9], in [10], in [12], in test [14] and in test [15]. Besides, the outcome in test [19] was inactive.

With `CC(C=O)Cc1ccc2c(c1)OCO2` (stereo not given), the compound was called inactive in test [1], in test [2], in [3], in test [4], in [5] and in test [6]. The outcome in test [7], in test [8], in test [9], in test [10], in test [11] and in test [20] was inactive. In addition, the outcome in test [13], in test [14], in test [18], in test [16] and in test [17] was inactive. The AC50 in [15] is 21.5 µM (active).

Regarding `Nc1c(Oc2ccccc2)cc(O)c2c1C(=O)c1ccccc1C2=O`, the compound was classed as inactive in test [1], in test [3], in test [4], in test [5], in [6] and in test [7]. Besides, the result in test [9], in [10], in test [11], in test [12], in test [20] and in test [13] was inactive. Further, the compound was called inactive in [18], in [19], in [16] and in [17]. Further, the concentration at half-maximal activity (AC50) is 2.25 µM (active) in test [2], 10 µM (active) in test [8], 6.44 µM (active) in [14] and 3.13 µM (active) in test [15].

`NC(=O)CCl`: the call in [1], in test [3], in test [4], in test [5], in test [6] and in test [7] was inactive. In addition, the result in [8], in test [10], in test [11], in test [12], in [20] and in test [13] was inactive. Moreover, the outcome in [14], in test [15], in [18], in [19], in [16] and in [17] was inactive. Moreover, the AC50 in test [2] is 78.2 µM (active).

The values are drawn from PubChem BioAssay (EPA / NIEHS).
